In PubChem BioAssay AID1159580 (chemical genetic matrix, 2015):
In all, about 5,500 compounds went through this assay and about 2,000 (36%) were called active. Inconclusive results (about 18%) are left out. Rule as the data show it: active = normalized growth mostly below about 0.91 (no sharp cut-off); inconclusive = no clear call, values can overlap the other calls; inactive = mostly above about 0.92. Some of the results follow.

Assay: chemical genetic growth profiling, strain panel (AID 1159580);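 also: tested at 20 µM; growth read once vehicle control cultures reached saturation at 30 °C; 1 = growth at the plate median or of vehicle wells; lower values mean less growth of the strain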
Details: S. cerevisiae deletion strains, growth OD

Measured: normalized growth

N#Cc1c(Cl)c(Cl)c(Cl)c(Cl)c1C#N
active: locus YAR019C, strain CDC15, active compounds read low 0.625 | locus YBL105C, strain PKC1, active compounds read low 0.734 | locus YBR135W, strain CKS1, active compounds read low 0.721 | locus YBR136W, strain MEC1, active compounds read low 0.716 | locus YBR160W, strain CDC28, active compounds read low 0.726 | locus YDL017W, strain CDC7, active compounds read low 0.722 | locus YDL028C, strain MPS1, active compounds read low 0.488 | locus YDL101C, strain DUN1, active compounds read low 0.789 | locus YDL108W, strain KIN28, active compounds read low 0.707 | locus YDL132W, strain cdc53, active compounds read low 0.588 | locus YDL214C, strain PRR2, active compounds read low 0.392 | locus YDR052C, strain DBF4, active compounds read low 0.77 | locus YDR054C, strain cdc34, active compounds read low 0.235 | locus YDR226W, strain ADK1, active compounds read low 0.693 | locus YDR477W, strain SNF1, active compounds read low 0.283 | locus YER123W, strain YCK3, active compounds read low 0.169 | locus YER133W, strain GLC7, active compounds read low 0.227 | locus YFL009W, strain cdc4, active compounds read low 0.685 | locus YFL029C, strain CAK1, active compounds read low 0.639 | locus YFR003C, strain YPI1, active compounds read low 0.634 | locus YFR019W, strain FAB1, active compounds read low 0.315 | locus YFR028C, strain CDC14, active compounds read low 0.66 | locus YGR040W, strain KSS1, active compounds read low 0.352 | locus YGR052W, strain FMP48, active compounds read low 0.382 | locus YGR092W, strain DBF2, active compounds read low 0.135 | locus YHR030C, strain SLT2, active compounds read low 0.23 | locus YHR079C, strain IRE1, active compounds read low 0.17 | locus YHR082C, strain KSP1, active compounds read low 0.412 | locus YHR205W, strain SCH9, active compounds read low 0.071 | locus YIL147C, strain SLN1, active compounds read low 0.555 | locus YJL095W, strain BCK1, active compounds read low 0.284 | locus YJL157C, strain FAR1, active compounds read low 0.318 | locus YJR016C, strain ILV3, active compounds read low 0.587 | locus YJR066W, strain TOR1 (second series), active compounds read low 0.459 | locus YJR066W, strain TOR1, active compounds read low 0.376 | locus YKL048C, strain ELM1, active compounds read low 0.282 | locus YKL067W, strain YNK1, active compounds read low 0.359 | locus YKL101W, strain HSL1, active compounds read low 0.346 | locus YKL193C, strain SDS22, active compounds read low 0.66 | locus YKL203C, strain TOR2, active compounds read low 0.37 | locus YLR113W, strain HOG1, active compounds read low 0.302 | locus YLR133W, strain CKI1, active compounds read low 0.238 | locus YLR403W, strain SFP1, active compounds read low 0.109 | locus YML070W, strain DAK1, active compounds read low 0.291 | locus YMR001C, strain CDC5, active compounds read low 0.673 | locus YMR205C, strain PFK2 (second series), active compounds read low 0.159 | locus YMR277W, strain FCP1, active compounds read low 0.594 | locus YNL006W, strain LST8, active compounds read low 0.574 | locus YNL020C, strain ARK1, active compounds read low 0.191 | locus YNL161W, strain CBK1, active compounds read low 0.704 | locus YNL183C, strain NPR1, active compounds read low 0.241 | locus YNL207W, strain RIO2, active compounds read low 0.666 | locus YNL222W, strain SSU72, active compounds read low 0.653 | locus YNL307C, strain MCK1 (second series), active compounds read low 0.162 | locus YOL078W, strain AVO1, active compounds read low 0.652 | locus YOL136C, strain PFK27, active compounds read low 0.26 | locus YOR061W, strain CKA2, active compounds read low 0.141 | locus YOR119C, strain RIO1, active compounds read low 0.37 | locus YOR231W, strain MKK1, active compounds read low 0.285 | locus YOR329C, strain SCD5, active compounds read low 0.701 | locus YPL031C, strain PHO85, active compounds read low 0.219 | locus YPL153C, strain RAD53, active compounds read low 0.158 | locus YPL204W, strain HRR25, active compounds read low 0.214 | locus YPL209C, strain IPL1, active compounds read low 0.711 | locus YPL256C, strain CLN2, active compounds read low 0.492 | locus YPR025C, strain CCL1, active compounds read low 0.728 | locus YPR106W, strain ISR1, active compounds read low 0.851 | locus YPR111W, strain DBF20, active compounds read low 0.756 | strain NNK1, active compounds read low 0.747 | strain TSCII, active compounds read low 0.661
